Measurements published in ChEMBL document CHEMBL4513216, “Probing the Open Global Health Chemical Diversity Library for Multistage-Active Starting Points for Next-Generation Antimalarials” (ACS Infect Dis, 2020).
In all, about 69,000 compounds went through this assay and about 8,600 (12%) showed an effect of 50% or more. What follows is part of a selection rich in strong results, with near analogues and random picks from the rest.

system: Plasmodium berghei; assay: Screen against P. berghei liver stage (PbLuc), transformed with Luciferase, at 10uM; type: functional, HepG2; conditions: tested at 10 uM

SMILES | INHIBITION
CC(CNC(=O)CCn1cncn1)N1CCc2ccccc21 (stereo not drawn) | -7.7%
Cc1csc(CN2CCC3(CC2)COC(COc2ccccn2)C3)n1 (stereo not drawn) | 47.5%
CCc1ccc(CN2C[C@H](OCC(=O)N(C)C)[C@H]3COC[C@H]32)o1 | 26.5%
Cc1ccc(CNC(=O)Nc2nccs2)cn1 | -31.8%
CN(C)C(C(=O)N1Cc2ccccc2C1)c1ccccc1F (stereo not drawn) | 50.8%
NC(=O)C1(CCCc2ccccn2)CCCN(Cc2ccncc2)C1 (stereo not drawn) | 54.5%
CCOc1cccc(C(=O)N2CCCn3nc(CCC(=O)O)cc3C2)c1 | -19%
CN1CC(=O)N(c2cccc(F)c2)CC12CCN(S(C)(=O)=O)C2 (stereo not drawn) | -5.12%
Cc1cc(NC(=O)CN(c2ccccc2)C(C)C)on1 | 13%
CC(C)n1nccc1CN1Cc2nccn2CC1c1ccccc1 (stereo not drawn) | 7.39%
CNC(=O)CN1CCC(NC(=O)N(C)Cc2c(C)noc2C)CC1 | 34.25%
CSCCC(=O)N1CCN(CC(C)O)CC1 (stereo not drawn) | 68.2%
O=C(O)c1c(-c2cncnc2)ncc2c1CCN(CC1CCOC1)C2 (stereo not drawn) | 43%
N#Cc1ncn(CCC(=O)Nc2cc(Cl)ccc2Cl)n1 | -22.1%
N#Cc1cc(F)ccc1NCC1CCS(=O)(=O)CC1 | -3.26%
COc1ccc2c(c1)CCCN2C(=O)CNCC1CN(C)CCO1 (stereo not drawn) | -39.2%
Cc1nnsc1-c1nnc2sc(C3CCC3)nn12 | -13.1%
Fc1cnc(N2CC[C@@H]3O[C@@H](COCc4cccnc4)CC[C@@H]32)nc1 | 31.4%
c1ccc(CN2Cc3[nH]nc(COCC4CC4)c3C2)nc1 | 30.5%
CC(=O)N1C[C@H]2CCCN(c3ncc(C)cn3)[C@H]2C1 | 45.8%

SMILES | INHIBITION
O=C(Nc1ccc(Br)cc1F)c1ccc(N2CCCCC2)nn1 | 10.8%
OC1(c2ccccc2F)CCN(Cc2ccccc2N2CCCC2)CC1 | 46.2%
CCNc1nc2c(s1)C(=O)CN(C(=O)NCCc1ccccc1)C2 | 24.4%
CCc1nc2ccccc2n1C(CC)C(=O)N(C)CCc1noc(C)n1 (stereo not drawn) | -4.12%
CCN(CC)C1CCN(C(=O)NCc2c(C)noc2C)CC1 | 50.1%
Cc1nc(CN2CCCC(NCc3cnn(C)c3)C2)no1 (stereo not drawn) | -10.6%
Oc1nc(C2CCN(Cc3ccccn3)CC2)cc2ccccc12 | -13.2%
CN(C)CCNCCC(Cc1ccccc1)C1CCOC(C)(C)C1 (stereo not drawn) | 23.1%
O=C(c1ccc(Cn2cc(Br)cn2)cc1)N1CCOCC1 | 37.7%
CS(=O)(=O)N1CCN(C(=O)c2cccc(Cl)c2)CC2(CNC(=O)C2)C1 (stereo not drawn) | 13.7%
COCCCNC(=O)c1ccccc1-n1cc(CN(C)C)cn1 | 20.8%
CCc1ncc(C(=O)N(C)C2Cc3ccccc3C2)cn1 | -98.6%
CC(NC(=O)Nc1cccnc1N1CCCC1)c1ccn(C)c1 (stereo not drawn) | 62.6%
COCCNC(=O)c1cc2c(nc1O)CC(c1cccs1)CC2=O (stereo not drawn) | 55.2%
CC1CC(=O)c2cnc3nc(N4CCOCC4)[nH]c(=O)c3c2C1 (stereo not drawn) | 22%
CN1CCOC(C(=O)Nc2nc(-c3ccc(Cl)cc3)n[nH]2)C1 (stereo not drawn) | -29.5%
Cc1cc2c(=O)n3c(nc2s1)CCN(C(=O)c1cn(C)nc1C)CC3 | 14.7%
c1ccc(-n2cc(CN3CCCCC3Cn3cncn3)nn2)cc1 (stereo not drawn) | 0.914%
CN(Cc1ccoc1)C(=O)C1(Oc2ccc(Cl)cc2)CCNCC1 | 11.9%
CC(NC(=O)c1cccc[n+]1[O-])c1ccc2c(c1)CCC(=O)N2 (stereo not drawn) | 62.6%

SMILES | INHIBITION
c1ncn(CC2CN(Cc3nc(C4CC4)no3)CCO2)n1 (stereo not drawn) | -7.31%
O=C(N1CCCCC1)N1CCN(CC(O)c2ccccc2)CC1 (stereo not drawn) | 56.4%
Cc1cccc(-c2nnn3c2COC(CNC(=O)N2CCCC2)C3)c1 (stereo not drawn) | 62.9%
O=C(N[C@H]1CCCC[C@@H]1O)c1ccc(-c2nc3ccccc3[nH]2)cc1 | 14.5%
CCS(=O)(=O)N1CCC2(COCc3cnc(N4CCOCC4)nc32)C1 (stereo not drawn) | -50.9%
CC(C)(C)c1nnc(CN2CCCC2Cn2cncn2)o1 (stereo not drawn) | 32.707%
Cc1nc2c(c(=O)[nH]1)CCN(Cc1ccc3c(c1)CCCN3C)C2 | 31.6%
O=C1NCC2=Nc3ccccc3NC(c3ccc(O)cc3)C12 (stereo not drawn) | -72.4%
Cc1ccc(NC(=O)Cn2cc(I)cn2)cc1C | 66.5%
CCn1ncc(CN2C[C@@H]3CCCN3C[C@@H]2CCSC)c1C | 46%
COC(=O)C(C)(C)NC(=O)C1CC(=O)N(C2CCCC2)C1 (stereo not drawn) | 20.1%
CC(C)NC(=O)COc1ccc(-c2nc(C(C)C)no2)cc1 | 10.7%
CCOCC1CN(C(=O)c2ccoc2C)Cc2cnn(C)c21 (stereo not drawn) | 23.3%
Cc1[nH]/c(=N\C(=O)c2csc(NC3CC3)n2)sc1C | 77.9%
COC(=O)c1ccc(CN(C)C(=O)c2cnsn2)cc1 | 64.1%
CCc1nccn1C1CCCN(C(=O)c2cnc3ccccc3n2)C1 (stereo not drawn) | 29.2%
O=C(CC1CC1)N1CCc2ncc(CN3CCOCC3)n2CC1 | 42.7%
Cc1ccc2c(c1)C(=O)NCC1(CCN(C(=O)c3scnc3C)CC1)O2 | 15.9%
